We go through nine compounds from PubChem BioAssay (NCI).

Compounds without any hit were thinned out: in the full panel of roughly 79,000, 15% have a hit. A number with no mark means an inactive call. The source made the active and inactive calls. Rule as the data show it: active = growth inhibition above about 70%; inactive = the rest.

Test [1] in a line: NCI Yeast Anticancer Drug Screen. Data for the rad50 strain (AID 155).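 Also: 0% = growth of vehicle-only cultures of the same strain.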 The following applies: S. cerevisiae rad50 strain growth inhibition, stronger effect = higher value. The essentials:
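Growth of the mutant yeast was measured after compound exposure and referenced to vehicle-treated cultures.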

The nature of test [2]: NCI Yeast Anticancer Drug Screen. Data for the mec2-1 strain (AID 157). The following applies: S. cerevisiae mec2-1 strain, stronger effect = higher value. The procedure, abridged:
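Growth inhibition is read against vehicle-treated controls after compound exposure of the mec2-1 yeast strain, which is defective in DNA damage repair or cell cycle control.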

A short description of test [3]: NCI Yeast Anticancer Drug Screen. Data for the sgs1 mgt1 strain (AID 161).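 Also: 0% = growth of cultures given vehicle only.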 The conditions noted are these: S. cerevisiae sgs1 mgt1 strain, stronger effect = higher value. The essentials: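 Growth of a repair-deficient yeast mutant was monitored after compound treatment and expressed as inhibition relative to vehicle-treated cultures.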
Test [4] can be described thus: NCI Yeast Anticancer Drug Screen. Data for the cln2 rad14 strain (AID 165).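 Also: 0% = growth equal to vehicle treated cultures.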 The following applies: S. cerevisiae cln2 rad14 strain, stronger effect = higher value. The procedure, abridged:
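Growth inhibition, relative to vehicle-treated controls, is the read-out. The test organism is a yeast strain with defined genetic alterations, cln2 rad14.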

A short description of test [5]: NCI Yeast Anticancer Drug Screen. Data for the bub3 strain (AID 167). The conditions noted are these: S. cerevisiae bub3 mutant strain, stronger effect = higher value. The procedure, abridged:
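Whole-cell yeast assay. The mutant strain was incubated with compounds, and growth inhibition was determined by comparison with vehicle-treated cells.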

Test [6] in a line: NCI Yeast Anticancer Drug Screen. Data for the mlh1 rad18 strain (AID 175). The conditions noted are these: S. cerevisiae mlh1 rad18 strain growth inhibition, stronger effect = higher value. The essentials:
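Cells of a genetically altered yeast strain, deficient in DNA damage repair, were treated with compound. Their growth was then compared with that of vehicle-treated cultures to give inhibition.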

Setting [7] is: at 5.0 µM (retest, dose inferred, filed as 0.5).
[8] abbreviates: at 50.0 µM (retest, dose inferred, filed as 5.0).

Regarding `Oc1ccc2ccccc2c1O`, the growth inhibition is 13% in test [1] (setting [7]); 81% (active) in test [1] (setting [8]); 66.4% in test [1] (at 50.0 µM); 3% in test [2] (setting [7]); 59% in test [2] (setting [8]); 50.9% in test [2] (at 50.0 µM). The growth inhibition in test [3] (setting [7]) was 7%; in test [3] (setting [8]), 84% (active); in test [3] (at 50.0 µM), 57.3%; in test [4] (setting [7]), -5%; in test [4] (setting [8]), 30%; in test [4] (at 50.0 µM), 34%. Moreover, the growth inhibition in test [5] (setting [7]) is 32%; in test [5] (setting [8]) it was 90% (active); in test [5] (at 50.0 µM) it was 70% (active); in test [6] (setting [7]) it was 20%; in test [6] (setting [8]) it was 92% (active); in test [6] (at 50.0 µM), 86.2% (active).

In the case of `CC(C)(c1ccccc1)c1ccc(O)cc1`, the growth inhibition in test [1] (setting [7]) was -5%; in test [1] (setting [8]), 58%; in test [1] (at 50.0 µM), 98% (active); in test [2] (setting [7]), -38%; in test [2] (setting [8]), 88% (active); in test [2] (at 50.0 µM), 99% (active). The growth inhibition in test [3] (setting [7]) was -7%; in test [3] (setting [8]), 46%; in test [3] (at 50.0 µM) it was 99.7% (active); in test [4] (setting [7]), -9%; in test [4] (setting [8]) it was 71% (active); in test [4] (at 50.0 µM) it was 98.8% (active). Besides, the growth inhibition in test [5] (setting [7]) was -23%; in test [5] (setting [8]), 97% (active); in test [5] (at 50.0 µM), 99.5% (active); in test [6] (setting [7]), -8%; in test [6] (setting [8]), 97% (active); in test [6] (at 50.0 µM), 99.5% (active).

In the case of `CC[CH2][Sn]([Br])([Br])[CH2]CC`, the growth inhibition is 29% in test [1] (setting [7]); 91% (active) in test [1] (setting [8]); 83.2% (active) in test [1] (at 50.0 µM); 21% in test [2] (setting [7]); 95% (active) in test [2] (setting [8]); 87.2% (active) in test [2] (at 50.0 µM). In addition, the growth inhibition in test [3] (setting [7]) was 35%; in test [3] (setting [8]) it was 95% (active); in test [3] (at 50.0 µM), 87.1% (active); in test [4] (setting [7]), 26%; in test [4] (setting [8]), 87% (active); in test [4] (at 50.0 µM), 85.2% (active). Besides, the growth inhibition was 31% in test [5] (setting [7]); 96% (active) in test [5] (setting [8]); 83.2% (active) in test [5] (at 50.0 µM); 33% in test [6] (setting [7]); 93% (active) in test [6] (setting [8]); 87.1% (active) in test [6] (at 50.0 µM).

Regarding `CCN(CC)CC(=O)c1ccc2c(ccc3ccccc32)c1`, the growth inhibition in test [1] (setting [7]) is 15%; in test [1] (setting [8]), 98% (active); in test [1] (at 50.0 µM), 99.2% (active); in test [2] (setting [7]), 26%; in test [2] (setting [8]), 100% (active); in test [2] (at 50.0 µM), 99.5% (active). Further, the growth inhibition in test [3] (setting [7]) was 6%; in test [3] (setting [8]), 99% (active); in test [3] (at 50.0 µM) it was 99.5% (active); in test [4] (setting [7]) it was -1%; in test [4] (setting [8]), 97% (active); in test [4] (at 50.0 µM), 99.3% (active). Moreover, the growth inhibition was 8% in test [5] (setting [7]); 99% (active) in test [5] (setting [8]); 99.2% (active) in test [5] (at 50.0 µM); 43% in test [6] (setting [7]); 99% (active) in test [6] (setting [8]); 99.3% (active) in test [6] (at 50.0 µM).

Consider `N.N.N.N.N.N#N.[Cl-].[Os+7]`, for which the growth inhibition is 18% in test [1] (setting [7]); 78% (active) in test [1] (setting [8]); 55.5% in test [1] (at 50.0 µM); 17% in test [2] (setting [7]); 87% (active) in test [2] (setting [8]); 59.4% in test [2] (at 50.0 µM). Further, the growth inhibition in test [3] (setting [7]) is 33%; in test [3] (setting [8]), 90% (active); in test [3] (at 50.0 µM) it was 60.9%; in test [4] (setting [7]) it was 14%; in test [4] (setting [8]), 45%; in test [4] (at 50.0 µM), 57.4%. Further, the growth inhibition in test [5] (setting [7]) was 30%; in test [5] (setting [8]), 91% (active); in test [5] (at 50.0 µM), 59.1%; in test [6] (setting [7]) it was 31%; in test [6] (setting [8]) it was 89% (active); in test [6] (at 50.0 µM) it was 74% (active).

Regarding `CC(O)C(=O)O.CC(O)C(=O)O.[Ni]` (configuration not stated), the growth inhibition in test [1] (setting [7]) was -1%; in test [1] (setting [8]) it was 7%; in test [1] (at 50.0 µM), 4.2%; in test [2] (setting [7]) it was 5%; in test [2] (setting [8]), 3%; in test [2] (at 50.0 µM), 19.1%. Further, the growth inhibition is -1% in test [3] (setting [7]); 4% in test [3] (setting [8]); 0.95% in test [3] (at 50.0 µM); -5% in test [4] (setting [7]); -2% in test [4] (setting [8]); 74% (active) in test [4] (at 50.0 µM). The growth inhibition in test [5] (setting [7]) was 1%; in test [5] (setting [8]), 0%; in test [5] (at 50.0 µM), 18.1%; in test [6] (setting [7]), -2%; in test [6] (setting [8]), 12%; in test [6] (at 50.0 µM) it was 19.4%.

In the case of `O=[N+]([O-])c1csc([N+](=O)[O-])c1`, the growth inhibition in test [1] (setting [7]) is 99% (active); in test [1] (setting [8]) it was 99% (active); in test [1] (at 50.0 µM), 99.3% (active); in test [2] (setting [7]) it was 97% (active); in test [2] (setting [8]), 99% (active); in test [2] (at 50.0 µM), 99.7% (active). The growth inhibition in test [3] (setting [7]) is 95% (active); in test [3] (setting [8]), 99% (active); in test [3] (at 50.0 µM), 99.5% (active); in test [4] (setting [7]) it was 75% (active); in test [4] (setting [8]) it was 99% (active); in test [4] (at 50.0 µM) it was 98.8% (active). For the same compound, the growth inhibition is 89% (active) in test [5] (setting [7]); 99% (active) in test [5] (setting [8]); 99.2% (active) in test [5] (at 50.0 µM); 99% (active) in test [6] (setting [7]); 99% (active) in test [6] (setting [8]); 99.3% (active) in test [6] (at 50.0 µM).

`CN(C)c1ccc(C2N(Cc3ccc(N(CCCl)CCCl)cc3Cl)CCCN2Cc2ccc(N(CCCl)CCCl)cc2Cl)cc1`: the growth inhibition in test [1] (setting [7]) was 1%; in test [1] (setting [8]) it was 97% (active); in test [1] (at 50.0 µM) it was 93.5% (active); in test [2] (setting [7]), -12%; in test [2] (setting [8]), 98% (active); in test [2] (at 50.0 µM), 90.9% (active). Further, the growth inhibition in test [3] (setting [7]) is 1%; in test [3] (setting [8]), 98% (active); in test [3] (at 50.0 µM) it was 99% (active); in test [4] (setting [7]), 1%; in test [4] (setting [8]), 97% (active); in test [4] (at 50.0 µM) it was 15.8%. The growth inhibition in test [5] (setting [7]) is -1%; in test [5] (setting [8]) it was 97% (active); in test [5] (at 50.0 µM), 93.8% (active); in test [6] (setting [7]), 6%; in test [6] (setting [8]), 98% (active); in test [6] (at 50.0 µM), 95.2% (active).

`O=c1c[n+](-c2ccc[nH+]c2)[nH]o1.[Cl][Hg][Cl]`: the growth inhibition in test [1] (setting [7]) was 99% (active); in test [1] (setting [8]) it was 99% (active); in test [1] (at 50.0 µM) it was 99.3% (active); in test [2] (setting [7]) it was 100% (active); in test [2] (setting [8]), 100% (active); in test [2] (at 50.0 µM), 99.5% (active). Also, the growth inhibition in test [3] (setting [7]) is 100% (active); in test [3] (setting [8]) it was 100% (active); in test [3] (at 50.0 µM), 99.5% (active); in test [4] (setting [7]) it was 99% (active); in test [4] (setting [8]) it was 99% (active); in test [4] (at 50.0 µM), 99.3% (active). For the same compound, the growth inhibition is 99% (active) in test [5] (setting [7]); 99% (active) in test [5] (setting [8]); 99.4% (active) in test [5] (at 50.0 µM); 99% (active) in test [6] (setting [7]); 99% (active) in test [6] (setting [8]); 99.2% (active) in test [6] (at 50.0 µM).
